IL-1B inflam inh: inflammasome signaling inhibition, IL-1 beta readout; THP-1 LPS/ATP IL-1B secretion, AlphaLISA, 16 h; active compounds read low; activity change, % at 57.5 µM; 360,000 tested, 4.7% active; in the data active means activity change below about -50%; inconclusive means mostly about -30% to -49%; further: on the % scale 0 is the no-effect control and ±100 the full control effect
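THP-1 cells pretreated 1 hr with compounds (up to 57.5 uM final), then stimulated with LPS (250 ng/mL final) plus ATP (1.25 mM final); secreted IL-1B measured by AlphaLISA after 16 hr, decreased signal indicating inhibition.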
KB-V1 MDR tox: KB-V1 MDR subline cytotoxicity; KB-V1 MDR cells viability, CellTiter-Glo, 72 h; Potency, µM (series often up to 46.1 µM), most hits filed as cytotoxic; 400,000 tested, 3.4% active; AID 1347076; further: potency means the concentration at half of the fitted maximal effect; on the % scale 0 is the no-effect control and ±100 the full control effect; nearly all actives have a fitted effect of over 60% in size
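Cells of the MDR subline KB-V1 are plated, dosed with compound at multiple concentrations, and incubated 72 h at 37 degrees C; CellTiter-Glo is then added and luminescence read after 10 min.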
KB-3-1 tox: KB-3-1 parental cell cytotoxicity. KB-3-1 viability, CellTiter-Glo ATP luminescence, 72 h. AID 1347075. Potency, µM (titrated, usually from 46.1 µM), most hits filed as cytotoxic. 400,000 tested, 1.4% active; further: potency means the concentration at half of the fitted maximal effect; on the % scale 0 is the no-effect control and ±100 the full control effect; nearly all actives have a fitted effect of over 60% in size
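Parental KB-3-1 viability, qHTS format: 72 h compound exposure, 37 °C; CellTiter-Glo; media-only wells and DMSO plates as controls; concentration-effect fits on corrected data.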
SW480 rerep: inducers of DNA re-replication in SW480 colon cancer cells; 340,000 tested, 1.8% active; Potency, µM (highest dose often 46.1 µM), without a hit: top-dose re-replication activation, actives largely listed as activators; SW480 DNA re-replication, Hoechst DNA content imaging, 48 h; AID 624297; further: potency means the concentration at half of the fitted maximal effect; % of control where 0% means no effect; nearly all actives have a fitted effect of over 55% in size
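Quantitative HTS format with DMSO vehicle controls; 48 hr drug incubation at 37 C, then 40 min Hoechst staining and scanning imager measurement at 405 nm excitation.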
MCF10A rereplic: inducers of DNA re-replication in MCF 10A breast cells; 350,000 tested, 2.9% active; Potency, µM (series often up to 46.1 µM), inactives show at the top dose activity, positive = re-replication, actives largely listed as activators; MCF 10A DNA re-replication, Hoechst nuclear intensity, 48 h; AID 624296; further: potency means the concentration at half of the fitted maximal effect; % of control where 0% means no effect; nearly all actives have a fitted effect of over 50% in size
* hit, by the source's call; i = inactive; ? = inconclusive; · = no result shown; [ ] = another dose, or the depositor's remark. Only some compounds are listed: those with a hit (about 9.9% of all), similar ones and a draw of the others. Unless noted, the call rests on the fitted dose curve; in most records, active means well fitted curve in the direction sought with a large enough effect; inconclusive means small, poorly fitted or top-dose-only effect, or another doubt; inactive means no such curve, though single readings can be large; an effect the other way counts as inactive or inconclusive.

SMILES	IL-1B inflam inh	KB-V1 MDR tox	KB-3-1 tox	SW480 rerep	MCF10A rereplic
CC(=O)c1c(C)nn(CC(O)Cn2c3c(c4cc(C)ccc42)CCCC3=O)c1C (stereo not given)	-62*	i	i	?	?
CCOc1ccc(NS(=O)(=O)c2ccc(C(=O)N3CCCC(C)C3)cc2)cc1 (stereo not given)	50	i	?	?	-3%
CCN1CCN(C(=O)c2ccc3c(Cl)c4c(nc3c2)CCCC4)CC1	-78*	i	i	?	?
c1ccc(-c2cc(-c3ccccc3)n3ncnc3n2)cc1	-11	i	i	1%	3%
O=S(=O)(c1ccc(NC(=S)NN=Cc2ccccc2O)cc1)N1CCCCC1	?	7.3µM*	i	?	15%
Cc1[nH]n(-c2ccccc2)c(=O)c1/C=N/Nc1nncc(-c2ccccc2)n1	40	?	7.3µM*	0%	3%
Cc1nn(Cc2ccc(C(=O)N3N=C(C(F)F)CC3(O)C(F)F)o2)c(C)c1[N+](=O)[O-] (stereo not given)	5	?	i	0%	3%
NC(=O)NC(CC(=O)N1CCc2ccccc2C1)c1ccc(Cl)cc1 (stereo not given)	-12	i	i	2%	1%
Cc1ccccc1NC(=O)c1cnn(-c2ccccc2)c1C	?	i	i	-3%	?
COc1ccccc1NC(=O)C1=C(C)Nc2nc(SCc3ccccc3Cl)nn2C1c1cccnc1 (stereo not given)	·	i	i	·	·
C/C=C/c1ccc2c(c1)O[C@H](CN(C)CC1CCOCC1)[C@@H](C)CN([C@H](C)CO)S2(=O)=O	19	i	i	·	·
Cn1c(=O)n(C)c2cc([N+](=O)[O-])c(N3CCN(S(=O)(=O)c4ccccc4)CC3)cc21	-1	2.9µM*	?	0%	19%
O=[N+]([O-])c1ccccc1/C=C/c1ccnc2ccccc12	·	i	?	·	·
O=C(N/N=C/c1ccc([N+](=O)[O-])o1)c1ccc(NS(=O)(=O)c2cccs2)cc1	-54*	?	?	?	18µM*
Cc1sc(NC(=O)COc2ccccc2)c(C#N)c1-c1ccccc1	-18	16µM*	i	-6%	-3%
CCSc1nc(-c2ccccc2)nc(C(Cl)Cl)n1	-24	i	5.2µM*	23%	12µM*
COc1ccc(C)c2sc(N(Cc3cccnc3)C(=O)C3CCCCC3)nc12	·	i	i	·	·
CC(=O)c1ccc(NC(=O)c2cnc(N3CCCC3)nc2C)cc1	·	i	i	·	·
O=C(OC(C(=O)NCc1ccccc1)c1ccccc1F)c1ccco1 (stereo not given)	-10	i	i	-8%	?
COc1ccc(/C=C/C(O)=C2/C(=O)N(C)C3(C)CC2c2ccccc2O3)cc1 (stereo not given)	-91*	?	?	?	?
O=C1CC(=C(c2ccccc2)c2ccccc2)C(=O)N1CCCCN1CCN(c2ccccc2)CC1	?	?	21µM*	?	?
CCc1cccc(NC(=O)Cn2cc(C=O)c3ccccc32)c1	18	21µM*	?	1%	3%
COc1ccc(S(=O)(=O)N2CCCCC2)cc1NC(=O)[C@@H]1CCCN1C(=O)c1cccs1	0	i	i	13%	6%
OCCNc1nc(N2CCN(c3ccccc3)CC2)nc2ccccc12	-3	i	i	1%	7.3µM*
Cc1ccc(C(=O)CSc2nnc(-c3ccccc3)n2-c2ccccc2)cc1	·	?	i	·	·
SMILES	IL-1B inflam inh	KB-V1 MDR tox	KB-3-1 tox	SW480 rerep	MCF10A rereplic
N#Cc1nc(Nc2cc(F)cc(F)c2)c2ncn(CCO)c2n1	·	?	15µM*	·	·
COc1ccc(CNC(=O)c2cc3c(=O)n(Cc4ccc(OC)cc4)ccc3nc2C)cc1	·	i	2.6µM*	·	·
COc1ccc(N(CC(=O)Nc2ccc(C)c(C)c2)S(=O)(=O)c2ccc(C)cc2)cc1OC	·	i	i	·	·
COc1cccc(NC(=O)CCNC(=O)N2CC(=O)Nc3ccccc32)c1	6	i	i	6%	0%
N#CCCn1cc(C=C(C#N)C#N)c(-c2ccc(-c3ccccc3)cc2)n1	10	21µM*	?	?	?
Cc1sc2ncnc(N3CCN(S(=O)(=O)c4ccc(C(C)(C)C)cc4)CC3)c2c1C	-29	i	21µM*	-27%	?
CNc1ccccc(-c2ccc3ccccc3n2)c1=O	-3	i	i	3%	-5%
COc1cc(C)c(C2NC(=O)c3ccccc3N2)cc1C (stereo not given)	8	?	2.6µM*	7.3µM*	7.3µM*
CCN(c1ccccc1C(=O)O)S(=O)(=O)c1ccc2[nH]c(=O)[nH]c2c1	6	?	i	-24%	-1%
O=C(Nc1ccc(Cl)cc1)c1nc[nH]c1C(=O)NCc1ccccc1	-11	16µM*	?	-13%[9.22 µM]	?
COc1ccccc1C(=O)Nc1ccc(S(=O)(=O)N2CCOCC2)cc1	-5	?	i	2%	3%
COc1ccc(CN(C)C(=O)c2cccc(NS(=O)(=O)c3ccccc3)c2)cc1F	-7	8.2µM*	i	-2%	3%
COc1ccc(N2CC(C(=O)Nc3ccccc3N3CCCC3)CC2=O)c(OC)c1 (stereo not given)	17	?	7.3µM*	21µM*	?
COc1ccc(C(=O)c2c(-c3cccc(C)c3)oc3ccc(N4CCOCC4)cc23)cn1	?	?	i	13%	?
Cc1ccc(S(=O)(=O)N2CCN(c3ccc([N+](=O)[O-])c4cccnc34)CC2)cc1	-15	?	i	-1%	?
O=C(/C=C/c1ccc(Cl)cc1)c1ccc([N+](=O)[O-])o1	?	?	?	?	8.2µM*
CC(C)CCNc1ncnc2c1nnn2Cc1ccccc1Cl	-11	13µM*	i	0%	13%
Cc1cccc2cc(CN(Cc3nnnn3Cc3ccco3)C3CCCC3)c3nnnn3c12	-26	12µM*	i	6%	?
COc1ccc(N2CCN(C(=O)Cn3cnc4nc5c(cc4c3=O)CCCC5)CC2)cc1	·	i	i	·	·
CCOC(=O)Cn1nnnc1C(CC)N(Cc1ccccc1)Cc1cc2cc(C)ccc2[nH]c1=O (stereo not given)	16	i	i	2%	-17%
O=C(Nc1ccc(-c2nc3ccccc3[nH]2)cc1)c1ccc(Oc2ccccc2)cc1	·	i	i	·	·
Cc1ccc(OCC(=O)c2cc(C)n(-c3cc(C)on3)c2C)c([N+](=O)[O-])n1	6	i	i	?	?
CCN1CC2=C(OC(N)=C(C#N)C2c2cccs2)/C(=C/c2cccs2)C1 (stereo not given)	-23	?	i	?	?
COc1ccc(-c2nc(C)c(CCNS(=O)(=O)c3ccc(F)cc3)s2)cc1OC	·	9.2µM*	?	·	·
